# Source: PubChem BioAssay
# Active and inactive are the calls of the source.
# Tests used:
# [1] = target: Albumin (Bos taurus) (UniProt P02769); assay: bovine serum albumin binders on microarray, profiling panel, artefact control for SMM control protein annotation, biochemical, small-molecule microarray, Alexa647 label, 635/667 nm fluorescence (AID 1118); details: BSA-A647 binding, fluorescence 635 nm, higher = more signal;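 also: score merges 667 nm emission intensity and signal-to-noise per printed compound spot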
# [2] = small-molecule microarray binders of probe aXIP, primary screen, biochemical, NeuroSMM set, 635/667 nm fluorescence (AID 1119); details: higher = more signal, called active from +8 up or from −8 down;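 also: probe is the protein aXip251-270 applied at 1 µg/mL to compound-printed slides; binding of probe to printed compounds measured as 667 nm fluorescence plus signal to noise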
# [3] = small-molecule binders of probe aNOTCH3, primary screen, biochemical, small-molecule microarray, 635/667 nm fluorescence (AID 1120); details: higher = more signal;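 also: probe is a biotin-tagged antibody raised against NOTCH3 rather than NOTCH3 protein; score merges spot fluorescence near 667 nm with spot signal to noise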
# [4] = small-molecule binders of probe aNOTCH2, primary screen, biochemical, small-molecule microarray, 635/667 nm fluorescence (AID 1121); details: higher = more signal;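 also: score merges feature fluorescence read at 667 nm with its signal to noise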
# [5] = target: Carbonic anhydrase 2 (Homo sapiens) (UniProt P00918); assay: CAII small-molecule binders, profiling panel, biochemical, small-molecule microarray, Alexa647-labelled CAII (AID 1122); details: CAII-A647 binding fluorescence, higher = more signal
# [6] = COS7 lysate on small-molecule microarray, probe aHis, 635 nm (AID 1123); details: COS7 cell lysate, fluorescence, higher = more signal;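 also: z-score combines 667nm fluorescence intensity with signal-to-noise per printed compound spot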
# [7] = compound binding in COS7 lysate, probe aLAP1, primary screen, cell lysate, small-molecule microarray (AID 1124); details: probe aLAP1, fluorescence, higher = more signal;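 also: lysate comes from COS7 cells expressing LAP1 and is applied at 0.3 µg/mL; score merges spot fluorescence near 667 nm with signal-to-noise over triplicate slides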
# [8] = system: Sam68 (KHDRBS1); assay: Sam68 small-molecule binders, primary screen, biochemical, small-molecule microarray, 635 nm fluorescence (AID 1125); details: small-molecule microarray binding, higher = more signal;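 also: score merges 667 nm channel intensity with signal to noise over triplicate slides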
# [9] = system: Chordin-like protein 2 (CHRDL2); assay: CHRDL2 small-molecule binders, primary screen, biochemical, small-molecule microarray, 635 nm fluorescence (AID 1126); details: small-molecule microarray binding, fluorescence 635 nm; higher = more signal;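 also: printed compound slides probed with Chrdl2 protein at 4 µg/mL for 1 h at 4 C; score merges 667 nm emission intensity with signal to noise over three replicate slides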
# [10] = target: Concanavalin-A (Canavalia ensiformis) (UniProt P02866); assay: ConA small-molecule binders, primary screen, artefact control for SMM control protein annotation, biochemical, small-molecule microarray, Alexa647 label, 635 nm (AID 1127); details: ConA-A647 binding fluorescence, higher = more signal;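 also: z combines 667 nm emission intensity with signal-to-noise across three replicate slides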
# Sequence of Concanavalin-A (Canavalia ensiformis) (P02866 whole entry, looked up): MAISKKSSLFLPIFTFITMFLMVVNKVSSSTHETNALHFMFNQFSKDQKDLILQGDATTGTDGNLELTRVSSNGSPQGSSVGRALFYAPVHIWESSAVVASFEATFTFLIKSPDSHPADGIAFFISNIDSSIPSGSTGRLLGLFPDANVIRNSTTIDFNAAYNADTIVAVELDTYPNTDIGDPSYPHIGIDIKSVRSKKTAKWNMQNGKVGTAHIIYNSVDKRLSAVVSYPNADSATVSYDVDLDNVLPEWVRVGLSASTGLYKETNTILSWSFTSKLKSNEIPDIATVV
# Sequence of Albumin (Bos taurus) (P02769 whole entry, looked up): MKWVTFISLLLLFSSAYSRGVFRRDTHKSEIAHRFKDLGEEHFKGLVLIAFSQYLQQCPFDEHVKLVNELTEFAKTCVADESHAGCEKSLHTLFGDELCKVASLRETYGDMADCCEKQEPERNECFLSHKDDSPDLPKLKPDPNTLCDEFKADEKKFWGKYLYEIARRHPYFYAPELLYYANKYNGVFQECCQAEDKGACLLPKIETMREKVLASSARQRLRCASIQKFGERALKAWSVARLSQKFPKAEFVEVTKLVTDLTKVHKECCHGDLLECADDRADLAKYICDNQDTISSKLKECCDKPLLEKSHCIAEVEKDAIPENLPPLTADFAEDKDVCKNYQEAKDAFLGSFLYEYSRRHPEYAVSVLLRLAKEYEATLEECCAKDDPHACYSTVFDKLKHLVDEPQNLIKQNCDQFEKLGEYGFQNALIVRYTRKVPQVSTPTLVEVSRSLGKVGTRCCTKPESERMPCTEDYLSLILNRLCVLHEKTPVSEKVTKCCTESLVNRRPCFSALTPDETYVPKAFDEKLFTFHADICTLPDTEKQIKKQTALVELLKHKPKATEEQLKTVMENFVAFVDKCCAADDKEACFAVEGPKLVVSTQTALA
Compound,composite z-score [1],composite Z-score [2],composite z-score [3],composite z-score [4],composite z-score [5],composite z-score [6],composite z-score [7],composite z-score [8],composite z-score [9],composite z-score [10]
COC(=O)C(CC#Cc1ccc2c(c1)[C@]1(C(=O)N2)[C@H](c2ccc(O)cc2)N2[C@H](c3ccccc3)[C@H](c3ccccc3)OC(=O)[C@H]2[C@@H]1C(=O)O)C(=O)OC,0.587,0.877 (inactive),0.18,-0.0891,0.766,1.07,0.308,0.318,-0.3,0.819
CN1C(=O)C2C=CC(C(O)C3CCCCC3)N(N(c3ccccc3)c3ccccc3)C2C1=O (stereo not given),-0.0103,0.54 (inactive),0.367,0.232,0.72,2.56,1.21,-0.864,-1.04,-1.27
COCCOC(=O)N1C(=O)[C@@]2(c3cc(C#CCC(C(=O)OC)C(=O)OC)ccc31)[C@H](C(=O)N1CCCCCCC1)[C@H]1C(=O)O[C@H](c3ccccc3)[C@H](c3ccccc3)N1[C@@H]2c1ccc(O)cc1,-0.0345,0.604 (inactive),0.996,0.222,0.387,2.34,2.4,1.31,1.29,0.783
COCCOC(=O)N1C(=O)[C@@]2(c3cc(C#CCCO)ccc31)[C@H](C(=O)N1CCc3cc(OC)c(OC)cc3C1)[C@H]1C(=O)O[C@H](c3ccccc3)[C@H](c3ccccc3)N1[C@@H]2c1ccc(OCCO)cc1,0.455,0.552 (inactive),0.19,-0.147,0.476,1.54,0.765,1.3,0.956,1.09
O=C(NCc1ccccc1)[C@]1(Cc2ccccc2)N=C(c2ccc(OCCCO)cc2)O[C@@H]1c1ccccc1,0.895,0.638 (inactive),0.062,-0.0519,0.604,1.32,0.225,0.938,-0.243,0.418
C=CCC(OC(C)=O)[C@@H]1[C@@H](N(Cc2cc3ccccc3o2)C(=O)Cc2ccc(OC)cc2)c2cc(OCCCO)ccc2N1C(=O)c1ccc(-c2ccccc2)cc1 (stereo not given in full),0.0023,-0.287 (inactive),0.111,0.0098,-0.137,-0.338,-0.0843,-0.494,0.224,-1.15
CC(C)NC(=O)[C@@]1(Cc2ccccc2I)c2ccccc2C(=O)N(Cc2ccccc2C(F)(F)F)[C@H]1c1ccc(CO)cc1,0.263,0.0307 (inactive),0.059,0.0509,0.71,1.47,0.896,0.63,0.107,0.548
CCCN1C(=O)[C@@H]2Cc3c([nH]c4ccccc34)[C@@H](c3cccc(O)c3)N2C1=O,-0.17,-0.12 (inactive),-0.0967,-0.0859,-0.112,0.207,1.36,0.65,0.426,0.46
C=CC[C@]1(C(=O)N(C)C)N=C(c2ccc(OCCCO)cc2)O[C@H]1c1ccccc1,0.641,-0.001 (inactive),0.297,-0.124,0.687,2.93,0.795,1.26,-0.336,0.999
COCCCNC(=O)[C@@]1(Cc2ccccc2I)c2ccccc2C(=O)N(Cc2ccccc2Cl)[C@H]1c1ccc(CO)cc1,0.681,0.432 (inactive),-0.0492,-0.139,0.344,0.184,0.438,0.902,-0.105,0.752
COc1cc2c(cc1OC)CN(C(=O)[C@@H]1[C@H]3C(=O)O[C@H](c4ccccc4)[C@H](c4ccccc4)N3[C@H](c3ccc(O)cc3)[C@@]13C(=O)Nc1ccc(C#CCNC(N)=O)cc13)CC2,0.0738,0.507 (inactive),0.114,-0.182,-0.0348,0.276,1.06,0.425,0.498,0.826
CCC[C@@H]1C[C@@]1(CCC)[C@@H](NC(=O)c1ccco1)c1ccc(Cl)cc1,-0.638,-0.392 (inactive),-0.173,-0.0324,-0.464,-0.241,-0.0117,-1.48,-0.493,-0.517
NC(=O)NCC#Cc1ccc2c(c1)[C@]1(C(=O)N2)[C@H](c2ccc(OCCO)cc2)N2[C@H](c3ccccc3)[C@H](c3ccccc3)OC(=O)[C@H]2[C@@H]1C(=O)N1CCN(c2ncccn2)CC1,-0.17,-0.991 (inactive),0.108,0.0101,0.257,0.815,0.332,0.776,0.903,0.698
CCCCC(CC)C(O)C1C=CC2C(=O)NC(=O)C2N1Nc1ccccn1 (stereo not given),0.806,0.975 (inactive),0.0866,-0.0071,0.677,2.53,0.321,1.27,-0.105,0.86
CC(C)c1ccc(NN2C(C(O)c3cccs3)C=CC3C(=O)N(c4ccccc4)C(=O)C32)cc1 (stereo not given),0.772,0.302 (inactive),0.319,-0.136,0.76,2.06,0.665,1.31,-0.127,1.13
COC(=O)[C@@]1(Cc2ccc(OC)cc2)[C@H]2c3cc(C(=O)N(C)C)n(Cc4cc(C)n(C)n4)c3C[C@H]2CN1C(=O)c1ccccc1,0.19,0.638 (inactive),0.166,0.0736,0.88,3.4,0.898,1.06,-0.285,-0.307
